# Assay outcomes from PubChem BioAssay.
# Cycloheximide cs – counter-screen hit for Shiga toxin inhibitors, cycloheximide; cell reporter, cycloheximide protein synthesis inhibition counterscreen; max response, %; 12% of 300,000 active; AID 2314; in the data active = max response mostly above about 13%, no sharp cut-off; inactive = mostly below about 14%; also: read at 38.3 µM for the half of the compounds with a filed dose; 0% is about no effect
# Shiga toxin inh – inhibitors of Shiga toxin in Vero cells | Vero cells, Shiga toxin protein synthesis inhibition reporter | inhibition, % at 38.7 µM | 9.2% of 290,000 active | AID 2315; in the data active = inhibition mostly above about 28%, no sharp cut-off; inactive = mostly below about 43%; also: 0% is about no effect
# HCMV antiviral – blocks human cytomegalovirus replication. 4.5% of 410,000 active. HFF cells, HCMV-luciferase reporter, 72 h; hits give low values. activity change, negative = inhibition, % at 57.5 µM; in the data active = activity change below about -60%; inconclusive = no clear call, values can overlap the other calls; inactive = above about -39%; also: % is scaled to controls: 0 for no effect and ±100 for the full control effect
#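 Two compound doses tested in HFFs infected with HCMV-luciferase, MOI 1 PFU/cell, 72 h at 37C. Lysate luminescence read with OneGlo; data normalized against buffer-only and 10uM Salinomycin inhibitor controls.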
# Pf growth 96h – P. falciparum growth inhibition at 96 hour, primary screen for plastid delayed-death inhibitors; P. falciparum luciferase reporter growth, 96 h; Potency, µM (top dose mostly 28.7 µM), for the others: at the top dose activity change, negative = inhibition, usual class: inhibitors; 6.9% of 320,000 active; AID 504834; also: potency is read from the fitted curve at half-maximal effect; % is scaled to controls: 0 for no effect and ±100 for the full control effect
#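 Plates of compound plus infected erythrocytes (2% hematocrit, 0.05% parasitemia final) incubate 96 hours, 37 C, 5% CO2. Detection reagent added; reduced luminescence from the parasites' luciferase reporter flags inhibition.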
# Pf growth 48h – inhibits P. falciparum growth in the first generation, 48 h; P. falciparum luciferase growth in erythrocytes, 48 h; Potency, µM (series often up to 28.7 µM), for the others: at the top dose activity change, negative = inhibition, actives largely listed as inhibitors; 5.9% of 310,000 active; AID 504832; also: potency is read from the fitted curve at half-maximal effect; % is scaled to controls: 0 for no effect and ±100 for the full control effect
#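 Read-out is firefly luciferase luminescence from an integrated reporter in P. falciparum, so falling signal marks reduced parasite growth. Infected erythrocytes were at 2% hematocrit and 0.1% parasitemia (final) in Albumax-supplemented RPMI 1640.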
# HCV inhibitor – inhibitors of hepatitis C virus infection. Huh7.5.1 HCVcc-Cre infection, luciferase reporter, 44 h. Potency, µM (highest dose often 41.8 µM), for the others: top-dose activity change, negative = inhibition, most hits filed as inhibitors. 3.4% of 340,000 active. AID 651820; also: potency is read from the fitted curve at half-maximal effect; % is scaled to controls: 0 for no effect and ±100 for the full control effect
#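 1,000 cells/well; 4 h culture; + compound; + HCVcc-Cre (~0.5 moi); 44 h; luciferase substrate, RT 15 min; read 15 sec.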
# Numbers without * were called inactive; ? = inconclusive; . = no result shown; [ ] = dose if it differs, or a comment. In the library only some 21% were active in any assay of this set; here they are far more common. Unless noted, calls follow the shape of the dose curve; as a rule, active = well fitted inhibition curve with a large enough effect; inconclusive = small, poorly fitted or top-dose-only effect, or another doubt; inactive = no such curve, though single readings can be large or run the other way.
SMILES,Cycloheximide cs,Shiga toxin inh,HCMV antiviral,Pf growth 96h,Pf growth 48h,HCV inhibitor
O=C(/C=C/c1ccc[nH]1)c1ccc(F)cc1,31.9*,72.1*,?,?,9.9%,-7.1%
CC1(C(=O)NS(=O)(=O)c2cccc(OC(F)F)c2)CCN1C(=O)Cc1ccccc1 (stereo not given),.,.,13.8,.,.,.
COC(=O)C1=C(C)NC(C)=C(C(=O)OC)C1c1ccc(-c2cccc([N+](=O)[O-])c2)o1,4.8,-6.8,69.6,?,?,?
CC(=O)c1c(C)[nH]c(C(=O)COc2cc(C)ccc2C(C)C)c1C,3.2,21.1,?,4.65µM*,.,5.62µM*
COc1cc2sc(NC(=O)c3ccco3)nc2cc1Cl,45.2*,101.8*,51.8,26.2%,103.4%,8.8%
Cc1nc([N+](=O)[O-])c(Sc2nc3ccccc3[nH]2)n1Cc1ccccc1,-4.4,-12.1,88.4,4.15µM*,?,?
Cc1cc(NC(=O)CCl)nn1C,6.1,24.3,?,10.4µM*,?,?
CC(/C=N/Nc1nncc(=O)[nH]1)=C\c1ccccc1,-0.7,13.1,43.2,0.8%,5.2%,4.7%
COc1ccc(CCNc2ccc(S(=O)(=O)N3CCCC3)cc2[N+](=O)[O-])cc1,-2.6,-10.6,-62.3*,?,-6.2%,?
CN(C)CCCN(C(=O)c1ccc(S(=O)(=O)N(C)Cc2ccccc2)cc1)c1nc2cc3c(cc2s1)OCO3,-3.3,-8.4,?,?,?,?
CCOc1ccc(CCNC(=O)COC(=O)c2ccncc2)cc1OCC,.,.,2.3,.,.,18.6%
CCc1ccc(S(=O)(=O)NCc2csc(-c3cccnc3)n2)s1,4.6,5.3,17.1,0.738µM*,0.7%,?
CC1(C)SC2C(N3C(=O)C(c4ccccc4)NC3(C)C)C(=O)N2C1C(=O)O (stereo not given),.,.,.,7.2%,-1.5%,.
CNc1sc(C(=O)c2cccs2)c(N)c1-c1nc2ccccc2s1,39.9*,176.1*,35.3,-13.8%,-19.4%,?
COc1cccc(NC(=O)CN2CCC(C)CC2)c1,29.8*,35.4*,27.9,136.3%,.,7.7%
CC1CCC(NC(=O)C2(C)Cc3ccccc3C(=O)N2Cc2ccccc2Cl)CC1 (stereo not given),.,.,46.7,.,.,.
COc1cc(NC(=O)C2CCN(S(=O)(=O)c3ccc4c(c3)oc(=O)n4C)CC2)cc(OC)c1,.,.,-14.6,.,.,.
O=C1C(Cl)=C(NCCN2CCCCC2)C(=O)c2ccccc21,54.2*,49.0*,.,?,-26.5%,7.94µM*
Cc1c(C(=O)NCc2ccc(F)cc2)sc(=O)n1Cc1ccc(Cl)c(Cl)c1,.,.,5.6,.,.,.
COc1ccc(NS(=O)(=O)c2ccc3oc(SC(C)C(N)=O)nc3c2)cc1 (stereo not given),1.0,-16.3,.,4.65µM*,2.33µM*,10µM*
CCCOc1ccc(C(=O)OCC(=O)NCCc2ccc(OCC)c(OCC)c2)cc1OC,8.8,23.3,8.4,13.1µM*,?,?
COC(=O)c1sc(-c2ccccc2)cc1NC(=O)Nc1ccc(Cl)cc1,.,.,-16.0,.,.,.
Cc1oc(-c2ccc(Cl)cc2)nc1CS(=O)CC(=O)NCCc1ccccc1 (stereo not given),.,.,0.0,.,.,.
COc1ccccc1OCC(=O)Nc1nc(-c2ccc(S(=O)(=O)N3CCOCC3)cc2)cs1,.,.,-26.5,.,.,15.8µM*
C=C(C)CCOC(=O)C(CC(=O)O)NCc1ccco1 (stereo not given),-0.7,-11.7,0.0,-9.5%,?,20.5%
CC1CCN(S(=O)(=O)c2ccc3c(c2)CCC(=O)N3CC(=O)Nc2cccc(C#N)c2)CC1,.,.,54.5,?,11.7µM*,.
COc1ccc(NS(=O)(=O)c2ccc3c(c2)NC(=O)CCS3)cc1Cl,-1.6,11.7,0.0,5.86µM*,-26.4%,5.8%
Cc1cccn2c(=O)c(C(=O)NC3CC(C)CC(C)(C)C3)c(O)nc12 (stereo not given),.,.,?,?,3.7µM*,?
Cn1nc(-c2ccccc2)c(CO)c1Oc1ccc(F)cc1,18.0*,21.4,-29.2,-2.3%,-9.1%,-23.8%
